From the supplement of paper PMC10981050
Values joined by “and” are separate entries in the source; they are usually repeats but may differ in a detail not shown here. Identical values can stand only once. Counter-ions that a name gives are not always drawn.

What was measured:
Assay in all cases: cell viability relative to vehicle control; higher = less cytotoxic
Details in all cases: 10 µM
K562 = system: K562
Method in brief: (§1)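 CRISPR-edited mutant clones and isogenic wild-type clones from four leukaemia lines were screened against Selleck bioactive, kinase and epigenetic probe libraries, with identity-inconsistent compounds excluded. Each compound was acoustically dispensed at a single 10 µM dose into 384-well plates holding 2000 cells in 50 µL medium per well. After 48 h the supernatant was removed and CellTiter-Glo luminescence was read. Viability was expressed as percent of the on-plate vehicle control and analysed in Genedata Screener.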

MARIMO = system: MARIMO
Method in brief: as §1

MOLM14 = system: MOLM14
Method in brief: as §1

OCI-AML2 = system: OCI-AML2
Method in brief: as §1

| Structure (SMILES) | cell viability (K562; SRSF2 genotype: SRSF2 P95H/wt) | cell viability (K562; SRSF2 genotype: SRSF2 wt/wt) | cell viability (MARIMO; SRSF2 genotype: SRSF2 P95H/wt) | cell viability (MARIMO; SRSF2 genotype: SRSF2 wt/wt) | cell viability (MOLM14; SRSF2 genotype: SRSF2 P95H/wt) | cell viability (MOLM14; SRSF2 genotype: SRSF2 wt/wt) | cell viability (OCI-AML2; SRSF2 genotype: P95H/wt) | cell viability (OCI-AML2; SRSF2 genotype: wt/wt) |
| --- | --- | --- | --- | --- | --- | --- | --- | --- |
| Cc1ccc(=O)n(-c2ccccc2)c1 [Pirfenidone] | 104% and 107% | 103% | 103% | 103% | 97.1% | 98.8% | 109% | 106% |
| COc1ccc2[nH]c([S+]([O-])Cc3ncc(C)c(OC)c3C)nc2c1 (centres undefined) [Omeprazole (Prilosec)] | 97.3% and 91.5% | 95.6% | 92.8% | 98.5% | 94.9% | 95.8% | 98% | 100% |
| CC1CCc2cc(F)cc3c(=O)c(C(=O)O)cn1c23 (centres undefined) [Flumequine] | 96.6% and 94.5% | 97.5% | 95.6% | 104% | 95.1% | 102% | 96.3% | 107% |
| Cc1ccc(Nc2ncc3c(n2)N(C)C(=O)N(c2cc(NC(=O)c4cccc(C(F)(F)F)c4)ccc2C)C3)cn1 | 57.3% and 59.5% | 43.1% | 38.1% | 37.4% | 17.9% | 17.5% | 40.8% | 35.2% |
| N#C/C(=C1/SC[C@@H](c2ccc(Cl)cc2Cl)S1)n1ccnc1 [Luliconazole] | 85.6% and 83.3% | 82.6% | 78.9% | 100% | 88.7% | 89.5% | 62.5% | 83.5% |
| CC(=C(CCOC(=O)C(C)C)SSC(CCOC(=O)C(C)C)=C(C)N(C=O)Cc1cnc(C)nc1N)N(C=O)Cc1cnc(C)nc1N (stereo in doubt) [Sulbutiamine] | 99% and 93.5% | 93.6% | 84.7% | 95.4% | 84.2% | 90.8% | 84.7% | 93.6% |
| COc1ccc(C[C@@H](C)NC[C@H](O)c2ccc(O)c(NC=O)c2)cc1 [Arformoterol Tartrate] | 97.2% and 91.1% | 98.8% | 85.2% | 106% | 86.5% | 90.9% | 109% | 103% |
| O=C(CCN1CCN(C(=O)OCc2cc(Cl)cc(Cl)c2)CC1)c1ccc2[nH]c(=O)oc2c1 | 88.6% and 96.5% | 94.5% | 87.2% | 106% | 83.1% | 98.8% | 88.2% | 109% |
| C[C@@H]1O[C@@H](O[C@@H]2[C@@H](O)[C@H](OCCc3ccc(O)c(O)c3)O[C@H](COC(=O)/C=C/c3ccc(O)c(O)c3)[C@H]2O)[C@H](O)[C@H](O)[C@H]1O [Isoacteoside] | 101% and 104% | 91.6% | 99% | 103% | 94.9% | 101% | 100% | 106% |
| Cc1cc(C)nc(SCC(=O)Nc2ncc(Cc3cccc4ccccc34)s2)n1 | 79.2% and 84.5% | 75.5% | 78.5% | 86.9% | 41.1% | 42.4% | 61.4% | 66.4% |
| C[C@H](CC(=O)C[C@@H](C)[C@H]1C[C@H](O)[C@@]2(C)C3=C(C(=O)C[C@]12C)[C@@]1(C)CCC(=O)C(C)(C)[C@@H]1C[C@@H]3O)C(=O)O [Ganoderic acid A] | 102% and 109% | 103% | 104% | 104% | 99.5% | 102% | 102% | 111% |
| CCCCCCCCCCCCCc1cccc(O)c1C(=O)O [Ginkgolic Acid (C130)] | 108% and 100% | 108% | 103% | 107% | 104% | 110% | 102% | 103% |
| COc1ccc2[nH]c(=O)oc2c1 [Coixol] | 94.8% and 103% | 95% | 97.8% | 96.3% | 103% | 98.2% | 102% | 93.9% |
| C[C@@H]1CN(CC(=O)Nc2ccc3c(c2)Cc2cccc(-c4cc(=O)cc(N5CCOCC5)o4)c2S3)C[C@H](C)O1 | 98.9% and 102% | 99.1% | 82.9% | 86.9% | 56.9% | 55.8% | 51.3% | 64.2% |
| NC(=O)c1ccc[n+]([O-])c1 [Nicotinamide N-oxide] | 110% | 111% | 107% | 109% | 98.7% | 105% | 112% | 101% |
| O=C(NC1CCOCC1)c1ccc(-c2cc(-c3c[nH]nc3-c3ccccn3)ccn2)cc1 | 88.3% and 99.8% | 93% | 102% | 110% | 103% | 103% | 101% | 101% |
| CC1=C(/C=C/C(C)=C/C=C/C(C)=C/C=C/C=C(C)/C=C/C=C(C)/C=C/C2=C(C)C(=O)[C@@H](O)CC2(C)C)C(C)(C)C[C@H](O)C1=O [Astaxanthin] | 104% | 106% | 98.3% | 96.9% | 102% | 101% | 89.8% | 99.8% |
| CC1(C)C[C@@H]1C(=O)N/C(=C\CCCCSC[C@H](N)C(=O)O)C(=O)O [Cilastatin] | 104% and 93.4% | 105% | 97% | 100% | 104% | 103% | 102% | 110% |
| CC(C(=O)O)c1cccc(Oc2ccccc2)c1 (centres undefined) [Fenoprofen calcium] | 90.9% and 83.7% | 86.4% | 88.2% | 92.5% | 89.5% | 90.7% | 84.1% | 87.5% |

| Structure (SMILES) | cell viability (K562; SRSF2 genotype: SRSF2 P95H/wt) | cell viability (K562; SRSF2 genotype: SRSF2 wt/wt) | cell viability (MARIMO; SRSF2 genotype: SRSF2 P95H/wt) | cell viability (MARIMO; SRSF2 genotype: SRSF2 wt/wt) | cell viability (MOLM14; SRSF2 genotype: SRSF2 P95H/wt) | cell viability (MOLM14; SRSF2 genotype: SRSF2 wt/wt) | cell viability (OCI-AML2; SRSF2 genotype: P95H/wt) | cell viability (OCI-AML2; SRSF2 genotype: wt/wt) |
| --- | --- | --- | --- | --- | --- | --- | --- | --- |
| COc1cc(C(=O)N2CCC(N3CCN(C)CC3)CC2)ccc1Nc1ncc2c(n1)N(C)c1ccccc1C(=O)N2C | 49.8% and 57.1% | 61.2% | 26.9% | 31.8% | 16.3% | 20.6% | 10.9% | 21.2% |
| Cc1c(C)c2c(c(C)c1OC(=O)CCC(=O)OCCOCCOCCO)CCC(C)(CCCC(C)CCCC(C)CCCC(C)C)O2 (centres undefined) [Tocofersolan] | 78.2% and 80.7% | 92.4% | 80.3% | 63.5% | 87.2% | 97.2% | 59.5% | 77.4% |
| C[C@H]1COc2c(N3CCN(C)CC3)c(F)cc3c(=O)c(C(=O)O)cn1c23 [Levofloxacin (Levaquin)] | 95.5% and 83.8% | 87.5% | 90.4% | 101% | 95.2% | 88% | 87.3% | 88.3% |
| CCOC(=O)C1=C(COCCN)NC(C)=C(C(=O)OC)C1c1ccccc1Cl (centres undefined) [Amlodipine besylate (Norvasc)] | 79.6% and 95.8% | 84.3% | 76.8% | 78.3% | 54.7% | 59.5% | 36.2% | 44.2% |
| CC(=O)[C@@]1(O)CC[C@H]2[C@@H]3C[C@H](C)C4=CC(=O)CC[C@]4(C)[C@H]3CC[C@@]21C [Medroxyprogesterone] | 97.3% and 90.1% | 91.8% | 74% | 92.8% | 103% | 100% | 103% | 104% |
| COC(=O)CCC(=O)CN [Methyl Aminolevulinate Hydrochloride] | 94.6% and 91.5% | 99% | 92.2% | 94.4% | 95% | 97.2% | 93.9% | 102% |
| CC(C)n1nc(-c2cc3cc(O)ccc3[nH]2)c2c(N)ncnc21 [Torkinib (PP242)] | 21.2% and 25.5% | 21.9% | 23.1% | 23% | 12.8% | 9.03% | 9.37% | 15.1% |
| CC(C)(C)c1nc(-c2ccc(NC(=O)Nc3cccc(C(F)(F)F)c3)c3ccccc23)c2c(N)nccn12 [kira6] | 10.9% and 7.91% | 12.4% | 28.8% | 28.4% | 1.58% | 3.37% | 8.47% | 16.5% |
| CS(=O)(=O)c1ccc(C2=C(c3ccccc3)C(=O)OC2)cc1 [Rofecoxib (Vioxx)] | 98.7% and 95.2% | 93.5% | 98.6% | 104% | 94.7% | 101% | 87.8% | 98.8% |
| Cn1ccnc1S [Methimazole (Tapazole, Northyx)] | 101% and 94.7% | 95.5% | 99.3% | 99.8% | 97.7% | 97.6% | 93.2% | 100% |
| Cc1cc(OCc2nnc(SC3CCCC3)n2-c2cccnc2)ccc1-c1ccc(S(C)(=O)=O)cc1 | 0.65% and 0.74% | 1.74% | 0.85% | 1.72% | 0.25% | 0.26% | 0.24% | 0.79% |
| CCCn1/c(=N/C(=O)c2cccc(C(N)=O)c2)[nH]c2ccccc21 [Takinib] | 100% | 96.3% | 98.8% | 103% | 77.8% | 91% | 74.7% | 84.3% |
| CCCCC1=NC2(CCCC2)C(=O)N1Cc1ccc(-c2ccccc2-c2nnn[nH]2)cc1 [Irbesartan (Avapro)] | 85.5% and 88.8% | 86.3% | 88.7% | 101% | 90% | 85.5% | 95.7% | 94.1% |
| CC1(C)S[C@@H]2[C@H](NC(=O)[C@H](N)c3ccc(O)cc3)C(=O)N2[C@H]1C(=O)O [Amoxicillin (Amoxycillin)] | 97.3% and 90.7% | 91.7% | 91.2% | 98.5% | 99.7% | 100% | 92.4% | 105% |
| C[C@H](CCC(=O)O)[C@H]1CC[C@H]2[C@@H]3CC[C@@H]4C[C@H](O)CC[C@]4(C)[C@H]3CC[C@]12C [Lithocholic acid] | 102% and 101% | 101% | 106% | 113% | 98.9% | 104% | 107% | 112% |
| COc1ccc(C(=O)CC2(O)C(=O)Nc3c(Cl)ccc(Cl)c32)cc1 (centres undefined) | 16.2% and 28.8% | 27.4% | 7.08% | 8.57% | 6.9% | 2.04% | 4.82% | 10.3% |
| COc1ccc(C(=O)Nc2sc3c(c2C(N)=O)CCCC3)cc1OC | 95.4% and 96.5% | 91.5% | 93.8% | 91.9% | 79.8% | 93% | 85.2% | 81.4% |
| O=S(=O)(NC1CCCCC1)c1ccc2c(c1)C(=NO)c1cc(S(=O)(=O)NC3CCCCC3)ccc1-2 | 80.3% and 92.9% | 92.3% | 4.08% | 57.4% | 11.1% | 70.7% | 0.52% | 0.59% |
| CC(=O)OCC(=O)[C@@]1(O)[C@H](C)C[C@H]2[C@@H]3CCC4=CC(=O)C=C[C@]4(C)[C@@]3(F)[C@@H](O)C[C@@]21C [Dexamethasone acetate] | 105% and 106% | 106% | 105% | 104% | 103% | 95.5% | 106% | 109% |
